Results published in ChEMBL document CHEMBL1961873, “Compounds: GSK PKIS; Assays: Nanosyn kinase panel” (2012).

How the values were obtained:
[1] = target: Fibroblast growth factor receptor 4 (Homo sapiens) (UniProt P22455); conditions: at 1 µM;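 note: reported figure is the averaged percent inhibition of FGFR4, from the GSK PKIS kinase screening panel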
[2] = target: Tyrosine-protein kinase Fgr (Homo sapiens) (UniProt P09769); conditions: at 0.1 µM
[3] = target: Tyrosine-protein kinase Fgr (Homo sapiens) (UniProt P09769); conditions: at 1 µM
[4] = target: Vascular endothelial growth factor receptor 1 (Homo sapiens) (UniProt P17948); conditions: at 0.1 µM
[5] = target: Vascular endothelial growth factor receptor 1 (Homo sapiens) (UniProt P17948); conditions: at 1 µM
[6] = target: Receptor-type tyrosine-protein kinase FLT3 (Homo sapiens) (UniProt P36888); conditions: at 0.1 µM
[7] = target: Receptor-type tyrosine-protein kinase FLT3 (Homo sapiens) (UniProt P36888); conditions: at 1 µM
[8] = tested on: T1, Receptor-type tyrosine-protein kinase FLT3 (Homo sapiens), P36888 [D835Y]; conditions: at 0.1 µM
T1 sequence (whole entry): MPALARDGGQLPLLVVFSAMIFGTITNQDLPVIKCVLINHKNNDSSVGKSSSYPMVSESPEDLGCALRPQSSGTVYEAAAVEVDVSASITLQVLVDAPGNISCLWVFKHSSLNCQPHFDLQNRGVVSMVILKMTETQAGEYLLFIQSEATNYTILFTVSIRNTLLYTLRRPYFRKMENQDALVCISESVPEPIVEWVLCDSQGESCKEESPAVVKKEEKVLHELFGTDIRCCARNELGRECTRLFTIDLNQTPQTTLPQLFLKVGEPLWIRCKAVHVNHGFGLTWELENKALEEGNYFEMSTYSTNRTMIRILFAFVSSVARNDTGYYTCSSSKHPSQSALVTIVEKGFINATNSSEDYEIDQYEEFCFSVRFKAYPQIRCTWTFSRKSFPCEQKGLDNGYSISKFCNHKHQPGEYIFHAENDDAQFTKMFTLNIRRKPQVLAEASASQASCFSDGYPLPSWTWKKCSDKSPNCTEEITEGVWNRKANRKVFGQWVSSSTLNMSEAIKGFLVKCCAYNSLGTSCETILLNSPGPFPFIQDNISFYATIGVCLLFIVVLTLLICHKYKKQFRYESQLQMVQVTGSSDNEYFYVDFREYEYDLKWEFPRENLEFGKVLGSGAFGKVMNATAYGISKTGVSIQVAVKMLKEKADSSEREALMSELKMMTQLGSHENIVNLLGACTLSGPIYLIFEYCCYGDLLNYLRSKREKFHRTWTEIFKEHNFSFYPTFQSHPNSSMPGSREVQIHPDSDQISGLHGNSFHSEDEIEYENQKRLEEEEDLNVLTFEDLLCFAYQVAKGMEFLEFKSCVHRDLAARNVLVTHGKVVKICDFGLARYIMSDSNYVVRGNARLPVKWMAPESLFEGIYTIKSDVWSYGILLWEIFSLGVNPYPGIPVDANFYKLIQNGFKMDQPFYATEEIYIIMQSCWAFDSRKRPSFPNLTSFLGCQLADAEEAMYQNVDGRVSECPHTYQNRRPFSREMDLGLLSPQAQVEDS

[9] = target: Non-receptor tyrosine-protein kinase TYK2 (Homo sapiens) (UniProt P29597); conditions: at 1 µM;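 note: values are mean percent inhibition of TYK2 kinase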
[10] = target: T2, Tyrosine-protein kinase receptor TYRO3 (Homo sapiens) (UniProt Q06418); conditions: at 0.1 µM
T2 sequence (whole entry): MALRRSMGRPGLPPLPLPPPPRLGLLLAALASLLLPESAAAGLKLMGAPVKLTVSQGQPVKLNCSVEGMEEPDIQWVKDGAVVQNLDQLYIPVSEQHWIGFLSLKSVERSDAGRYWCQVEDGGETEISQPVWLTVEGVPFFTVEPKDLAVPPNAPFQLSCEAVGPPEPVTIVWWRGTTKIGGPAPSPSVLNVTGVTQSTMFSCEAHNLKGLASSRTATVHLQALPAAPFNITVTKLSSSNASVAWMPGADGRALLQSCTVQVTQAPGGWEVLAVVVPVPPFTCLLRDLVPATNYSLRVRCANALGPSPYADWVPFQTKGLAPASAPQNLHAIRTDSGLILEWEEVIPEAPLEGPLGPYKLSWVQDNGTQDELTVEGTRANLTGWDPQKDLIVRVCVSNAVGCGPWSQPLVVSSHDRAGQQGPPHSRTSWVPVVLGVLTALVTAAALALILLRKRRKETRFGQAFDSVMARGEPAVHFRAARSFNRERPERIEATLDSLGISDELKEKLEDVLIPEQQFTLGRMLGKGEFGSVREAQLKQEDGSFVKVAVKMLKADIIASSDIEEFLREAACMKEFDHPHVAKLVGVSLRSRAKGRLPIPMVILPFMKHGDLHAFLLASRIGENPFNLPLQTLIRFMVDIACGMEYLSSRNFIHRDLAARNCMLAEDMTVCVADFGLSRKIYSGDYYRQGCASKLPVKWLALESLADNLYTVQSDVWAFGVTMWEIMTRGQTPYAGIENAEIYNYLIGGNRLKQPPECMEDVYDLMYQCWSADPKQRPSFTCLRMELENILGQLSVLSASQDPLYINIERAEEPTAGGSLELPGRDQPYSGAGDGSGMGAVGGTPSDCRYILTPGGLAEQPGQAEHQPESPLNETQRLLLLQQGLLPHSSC

[11] = target: T2, Tyrosine-protein kinase receptor TYRO3 (Homo sapiens); conditions: at 1 µM
[12] = target: Tyrosine-protein kinase Yes (Homo sapiens) (UniProt P07947); conditions: at 0.1 µM
[13] = target: Tyrosine-protein kinase Yes (Homo sapiens) (UniProt P07947); conditions: at 1 µM
[14] = target: T3, Tyrosine-protein kinase ZAP-70 (Homo sapiens) (UniProt P43403); conditions: at 0.1 µM
T3 sequence (whole entry): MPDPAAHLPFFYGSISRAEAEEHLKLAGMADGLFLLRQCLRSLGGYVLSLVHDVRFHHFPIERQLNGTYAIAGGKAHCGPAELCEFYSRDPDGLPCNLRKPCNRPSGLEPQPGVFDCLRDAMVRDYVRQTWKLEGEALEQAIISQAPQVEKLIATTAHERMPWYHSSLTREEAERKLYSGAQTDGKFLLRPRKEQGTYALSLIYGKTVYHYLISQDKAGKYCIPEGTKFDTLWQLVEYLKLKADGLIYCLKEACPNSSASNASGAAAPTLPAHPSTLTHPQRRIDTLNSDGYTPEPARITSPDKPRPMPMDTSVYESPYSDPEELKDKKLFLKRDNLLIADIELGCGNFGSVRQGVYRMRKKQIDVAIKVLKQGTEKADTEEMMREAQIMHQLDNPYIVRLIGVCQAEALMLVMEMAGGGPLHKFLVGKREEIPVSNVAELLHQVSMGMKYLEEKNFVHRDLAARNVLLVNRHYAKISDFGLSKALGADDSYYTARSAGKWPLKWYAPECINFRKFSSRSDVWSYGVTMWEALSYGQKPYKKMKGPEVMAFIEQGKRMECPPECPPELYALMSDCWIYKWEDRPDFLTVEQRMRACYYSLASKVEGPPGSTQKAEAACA

[15] = target: T3, Tyrosine-protein kinase ZAP-70 (Homo sapiens); conditions: at 1 µM
[16] = target: Serine/threonine-protein kinase B-raf (Homo sapiens) (UniProt P15056); conditions: at 0.1 µM
[17] = target: Serine/threonine-protein kinase B-raf (Homo sapiens) (UniProt P15056); conditions: at 1 µM
[18] = tested on: Serine/threonine-protein kinase B-raf (Homo sapiens), P15056 [V600E]; conditions: at 0.1 µM
[19] = tested on: Serine/threonine-protein kinase B-raf (Homo sapiens), P15056 [V600E]; conditions: at 1 µM
[20] = target: RAF proto-oncogene serine/threonine-protein kinase (Homo sapiens) (UniProt P04049); conditions: at 0.1 µM;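 note: values are mean CRAF kinase inhibition from profiling of the GSK Published Kinase Inhibitor Set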
RAF proto-oncogene serine/threonine-protein kinase (Homo sapiens), sequence (P04049 whole entry): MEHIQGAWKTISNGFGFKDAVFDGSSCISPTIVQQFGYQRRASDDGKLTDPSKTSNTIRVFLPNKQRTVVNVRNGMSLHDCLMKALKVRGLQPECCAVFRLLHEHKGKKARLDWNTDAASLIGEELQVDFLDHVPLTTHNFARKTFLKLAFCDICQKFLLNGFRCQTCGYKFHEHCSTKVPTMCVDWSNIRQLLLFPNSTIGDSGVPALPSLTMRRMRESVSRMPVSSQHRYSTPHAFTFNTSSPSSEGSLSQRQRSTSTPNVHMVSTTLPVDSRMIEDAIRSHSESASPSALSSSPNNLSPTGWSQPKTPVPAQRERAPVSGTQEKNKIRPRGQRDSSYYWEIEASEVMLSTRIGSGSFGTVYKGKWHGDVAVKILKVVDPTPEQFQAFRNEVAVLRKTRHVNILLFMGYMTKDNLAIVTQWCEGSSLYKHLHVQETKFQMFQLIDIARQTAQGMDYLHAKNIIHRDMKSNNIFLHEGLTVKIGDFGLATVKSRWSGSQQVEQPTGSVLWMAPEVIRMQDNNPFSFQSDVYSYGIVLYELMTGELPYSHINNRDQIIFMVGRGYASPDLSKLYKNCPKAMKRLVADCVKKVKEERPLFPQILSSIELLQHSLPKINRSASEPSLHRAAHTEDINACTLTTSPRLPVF

Fibroblast growth factor receptor 4 (Homo sapiens), sequence (P22455 22-802 limits assumed): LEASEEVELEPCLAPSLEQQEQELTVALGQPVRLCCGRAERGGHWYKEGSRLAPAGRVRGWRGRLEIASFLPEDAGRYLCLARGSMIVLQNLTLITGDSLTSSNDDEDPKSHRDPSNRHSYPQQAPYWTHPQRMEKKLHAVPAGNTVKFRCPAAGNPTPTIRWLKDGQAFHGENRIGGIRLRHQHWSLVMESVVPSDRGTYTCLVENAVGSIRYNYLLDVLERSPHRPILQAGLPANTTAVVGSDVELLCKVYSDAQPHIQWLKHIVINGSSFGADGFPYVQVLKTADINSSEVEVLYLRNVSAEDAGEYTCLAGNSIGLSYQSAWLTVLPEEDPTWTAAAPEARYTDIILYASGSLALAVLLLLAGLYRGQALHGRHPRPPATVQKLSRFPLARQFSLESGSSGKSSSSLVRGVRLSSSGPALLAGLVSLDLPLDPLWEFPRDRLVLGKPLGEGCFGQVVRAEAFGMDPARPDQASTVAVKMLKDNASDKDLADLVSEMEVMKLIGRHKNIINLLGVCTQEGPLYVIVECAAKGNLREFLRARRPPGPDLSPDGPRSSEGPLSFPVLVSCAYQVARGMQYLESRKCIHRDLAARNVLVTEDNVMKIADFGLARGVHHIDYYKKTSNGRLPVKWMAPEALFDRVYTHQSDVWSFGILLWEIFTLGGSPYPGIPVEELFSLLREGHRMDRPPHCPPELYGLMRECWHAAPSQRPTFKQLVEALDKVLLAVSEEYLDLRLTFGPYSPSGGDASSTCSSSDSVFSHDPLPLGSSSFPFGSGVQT
Non-receptor tyrosine-protein kinase TYK2 (Homo sapiens), sequence (P29597 whole entry): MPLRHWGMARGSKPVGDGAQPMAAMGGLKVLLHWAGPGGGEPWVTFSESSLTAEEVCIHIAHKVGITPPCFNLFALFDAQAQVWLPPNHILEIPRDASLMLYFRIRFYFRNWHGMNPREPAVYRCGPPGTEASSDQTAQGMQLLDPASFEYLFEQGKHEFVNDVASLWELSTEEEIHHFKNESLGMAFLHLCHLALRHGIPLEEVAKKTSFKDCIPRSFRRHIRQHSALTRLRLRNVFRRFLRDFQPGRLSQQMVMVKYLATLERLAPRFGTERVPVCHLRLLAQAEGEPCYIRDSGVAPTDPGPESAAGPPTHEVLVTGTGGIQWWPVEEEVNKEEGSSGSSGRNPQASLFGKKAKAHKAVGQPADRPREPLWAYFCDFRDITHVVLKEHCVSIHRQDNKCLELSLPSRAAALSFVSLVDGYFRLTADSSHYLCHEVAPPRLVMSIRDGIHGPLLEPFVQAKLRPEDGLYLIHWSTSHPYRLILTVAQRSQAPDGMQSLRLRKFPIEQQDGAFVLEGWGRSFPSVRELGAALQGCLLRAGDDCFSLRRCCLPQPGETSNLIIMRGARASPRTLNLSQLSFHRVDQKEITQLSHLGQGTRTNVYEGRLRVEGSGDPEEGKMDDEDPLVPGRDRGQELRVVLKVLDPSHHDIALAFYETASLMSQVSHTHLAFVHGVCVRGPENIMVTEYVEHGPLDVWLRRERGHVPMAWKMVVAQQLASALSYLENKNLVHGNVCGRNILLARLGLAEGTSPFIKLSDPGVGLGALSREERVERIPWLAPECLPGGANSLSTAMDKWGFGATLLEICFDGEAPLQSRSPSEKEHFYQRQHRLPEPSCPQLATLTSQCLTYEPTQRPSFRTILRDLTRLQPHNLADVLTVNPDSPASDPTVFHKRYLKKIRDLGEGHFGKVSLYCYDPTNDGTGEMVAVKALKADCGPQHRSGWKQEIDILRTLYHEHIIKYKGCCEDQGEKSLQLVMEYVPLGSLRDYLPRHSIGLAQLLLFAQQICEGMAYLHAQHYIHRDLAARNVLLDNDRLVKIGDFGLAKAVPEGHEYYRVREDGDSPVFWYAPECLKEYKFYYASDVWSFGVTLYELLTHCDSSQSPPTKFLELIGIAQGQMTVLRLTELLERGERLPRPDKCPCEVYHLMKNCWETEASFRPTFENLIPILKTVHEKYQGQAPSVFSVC
Vascular endothelial growth factor receptor 1 (Homo sapiens), sequence (P17948 whole entry): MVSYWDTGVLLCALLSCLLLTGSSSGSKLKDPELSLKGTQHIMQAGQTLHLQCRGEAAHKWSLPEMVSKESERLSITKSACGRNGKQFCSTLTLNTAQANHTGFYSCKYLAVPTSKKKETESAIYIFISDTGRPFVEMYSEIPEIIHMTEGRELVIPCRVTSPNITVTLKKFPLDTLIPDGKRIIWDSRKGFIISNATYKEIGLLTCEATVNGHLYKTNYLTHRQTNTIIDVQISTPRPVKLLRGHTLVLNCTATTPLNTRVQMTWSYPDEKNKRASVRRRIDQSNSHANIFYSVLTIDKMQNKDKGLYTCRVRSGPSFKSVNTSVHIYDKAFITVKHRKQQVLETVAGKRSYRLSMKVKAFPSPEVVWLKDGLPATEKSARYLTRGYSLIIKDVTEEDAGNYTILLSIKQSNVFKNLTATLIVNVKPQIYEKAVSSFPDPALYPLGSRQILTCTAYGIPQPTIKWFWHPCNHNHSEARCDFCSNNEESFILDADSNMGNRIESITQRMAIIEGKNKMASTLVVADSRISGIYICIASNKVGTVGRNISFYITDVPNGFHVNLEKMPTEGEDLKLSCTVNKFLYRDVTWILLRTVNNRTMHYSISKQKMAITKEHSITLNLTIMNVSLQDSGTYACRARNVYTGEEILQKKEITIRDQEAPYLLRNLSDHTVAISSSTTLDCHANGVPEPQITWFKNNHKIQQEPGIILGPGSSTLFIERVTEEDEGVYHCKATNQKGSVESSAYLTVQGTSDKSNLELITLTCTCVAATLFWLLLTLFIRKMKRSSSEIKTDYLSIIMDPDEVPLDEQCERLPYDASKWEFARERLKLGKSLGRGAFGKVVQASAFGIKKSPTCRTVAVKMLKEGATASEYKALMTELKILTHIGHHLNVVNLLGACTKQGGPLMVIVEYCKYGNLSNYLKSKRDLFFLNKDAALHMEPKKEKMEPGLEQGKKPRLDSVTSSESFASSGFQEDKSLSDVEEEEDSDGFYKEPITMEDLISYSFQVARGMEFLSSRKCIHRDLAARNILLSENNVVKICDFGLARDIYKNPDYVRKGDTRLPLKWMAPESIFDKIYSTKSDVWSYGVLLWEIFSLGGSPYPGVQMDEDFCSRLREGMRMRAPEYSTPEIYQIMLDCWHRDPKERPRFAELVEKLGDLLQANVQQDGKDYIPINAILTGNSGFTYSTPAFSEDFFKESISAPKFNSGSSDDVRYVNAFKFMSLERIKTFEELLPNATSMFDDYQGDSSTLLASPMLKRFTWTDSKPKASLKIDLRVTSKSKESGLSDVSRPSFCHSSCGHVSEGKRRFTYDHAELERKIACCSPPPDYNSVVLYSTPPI
Serine/threonine-protein kinase B-raf (Homo sapiens), sequence (P15056 whole entry): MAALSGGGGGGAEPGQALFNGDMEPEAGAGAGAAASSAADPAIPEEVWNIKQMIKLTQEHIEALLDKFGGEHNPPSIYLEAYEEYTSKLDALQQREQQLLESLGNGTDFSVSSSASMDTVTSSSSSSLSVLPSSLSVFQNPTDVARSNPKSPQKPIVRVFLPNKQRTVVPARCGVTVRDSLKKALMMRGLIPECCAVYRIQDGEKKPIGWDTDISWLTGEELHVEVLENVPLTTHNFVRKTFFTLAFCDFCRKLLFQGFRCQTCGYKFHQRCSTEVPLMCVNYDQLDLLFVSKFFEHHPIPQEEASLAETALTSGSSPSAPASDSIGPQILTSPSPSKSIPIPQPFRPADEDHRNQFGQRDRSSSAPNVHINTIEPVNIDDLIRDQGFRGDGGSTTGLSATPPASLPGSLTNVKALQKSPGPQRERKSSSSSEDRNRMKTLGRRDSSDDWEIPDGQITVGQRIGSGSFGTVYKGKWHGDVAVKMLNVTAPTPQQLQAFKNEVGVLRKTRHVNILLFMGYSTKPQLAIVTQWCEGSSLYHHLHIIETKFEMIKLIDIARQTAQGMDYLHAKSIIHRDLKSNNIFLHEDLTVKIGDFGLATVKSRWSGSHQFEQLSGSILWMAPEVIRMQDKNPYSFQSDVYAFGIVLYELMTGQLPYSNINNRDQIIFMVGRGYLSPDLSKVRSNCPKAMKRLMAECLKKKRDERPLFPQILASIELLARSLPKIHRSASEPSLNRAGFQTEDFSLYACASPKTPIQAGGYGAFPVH
Serine/threonine-protein kinase B-raf (Homo sapiens), P15056 [V600E], sequence (P15056 whole entry V600E): as the sequence (P15056 whole entry) above, with V600E counted along it

| Compound | inhibition [1] [%] | inhibition [2] [%] | inhibition [3] [%] | inhibition [4] [%] | inhibition [5] [%] | inhibition [6] [%] | inhibition [7] [%] | inhibition [8] [%] | inhibition [9] [%] | inhibition [10] [%] | inhibition [11] [%] | inhibition [12] [%] | inhibition [13] [%] | inhibition [14] [%] | inhibition [15] [%] | inhibition [16] [%] | inhibition [17] [%] | inhibition [18] [%] | inhibition [19] [%] | inhibition [20] [%] |
| --- | --- | --- | --- | --- | --- | --- | --- | --- | --- | --- | --- | --- | --- | --- | --- | --- | --- | --- | --- | --- |
| NS(=O)(=O)c1ccc(N/N=C2\C(=O)Nc3ccc4ncccc4c32)cc1 | 6.88 | 8.01 | 42.4 | 11 | 59.6 | 23.9 | 73.2 | 35.1 | 33.5 | 7.02 | 41.9 | 9.32 | 48.2 | 3.49 | 18.7 | 15 | 60.2 | 14.6 | 60.8 | -0.71 |
| CN1CCC(n2cnc(-c3ccc(F)cc3)c2-c2ccnc(N)n2)CC1 | 4.3 | 4.22 | 8.36 | -0.81 | 2.41 | -0.36 | 1.76 | -8.15 | -0.01 | 1.97 | 7.48 | 2.09 | 13.4 | 1.2 | 2.81 | 1.83 | 5.24 | 1.74 | 5.35 | -0.57 |
| Nc1ncc(-c2cccc(S(N)(=O)=O)c2)c2scc(-c3ccc(F)c(Cl)c3)c12 | 5.88 | 10.9 | 45.8 | 4.56 | 14.9 | 1.34 | 5.98 | -3.2 | -2.5 | 4.05 | 25.1 | 11.5 | 56.4 | 1.28 | 2.18 | 6.39 | 15.3 | 5.84 | 10.1 | -0.36 |
| COc1ccc(CNC(=O)c2ccc(-c3cc(-c4nnc(C)o4)ccc3C)cc2)cc1 | 3.73 | 8.93 | 6.92 | -0.52 | -0.47 | 0.57 | -0.2 | -2.79 | 1.88 | 1.4 | 4.48 | -0.74 | 7.13 | 2.69 | 2.94 | 0.94 | -0.29 | 1.06 | 1.01 | 1.48 |
| CCn1c(-c2nonc2N)nc2c(C#CC(C)(C)O)ncc(OC3CCNCC3)c21 | -1.22 | 1.43 | 4.57 | 5.67 | 16.4 | 3.32 | 3.82 | 1.56 | -1.36 | 2.05 | 2.44 | 1.38 | 5.89 | 0.49 | 1.77 | 3.57 | 6.35 | 4.12 | 3.02 | 8.75 |
| c1ccc(COc2ccc(Nc3ncnc4ccc(-c5ccco5)cc34)cc2)cc1 | 0.84 | 3.1 | 7.56 | -2.31 | -0.13 | 0.33 | 3.12 | -0.59 | -2.46 | 0.34 | 1.86 | 3.28 | 13.1 | -2.15 | 0.17 | 1.52 | 1.99 | 2.01 | 3.23 | 11.2 |
| O=C(Nc1n[nH]c2cc(-c3ccc(F)cc3)ccc12)C1CC1 | 1.06 | 1.35 | 9.07 | -0.63 | 0.79 | 1.99 | 3.69 | -0.06 | -3.58 | 4 | 13.5 | 1.98 | 6.64 | 1.71 | 3.64 | 4.3 | 5.73 | 4.48 | 5.12 | 1.6 |
| COC(=O)c1sc(-n2cnc3cc(OC)c(OC)cc32)cc1OCc1ccccc1C(F)(F)F | 1.85 | 3.32 | 17.2 | 1.32 | 9.57 | 2.55 | 8.27 | -4.92 | -3.12 | 2.58 | 2.68 | 6.36 | 27 | 1.17 | 2.18 | 6.09 | 8.51 | 6.02 | 6.69 | 3.34 |
| CNC(=O)c1cccc(C#Cc2cncnc2Nc2ccc(OCc3cccc(F)c3)c(Cl)c2)c1 | 1.45 | 4.48 | 6.13 | 1.95 | 1.32 | 1.74 | 3.22 | 1.13 | 0.07 | 3.38 | 1.74 | 2.71 | 4.41 | 2.49 | -0.96 | 0.05 | 2.22 | 0.09 | 1.59 | 2.66 |
| COc1cc(/C=N/Nc2ncnc3[nH]ncc23)ccc1O | 2.77 | 12.4 | 52.6 | 2.92 | 10.6 | 3.29 | 17.4 | 3.54 | 4.1 | 4.61 | 26.6 | 16.4 | 58 | 0.75 | 7.51 | 5.39 | 8.88 | 4.62 | 8.2 | 4.83 |
| COc1cc(Nc2nccc(Nc3ccc4c(C)n[nH]c4c3)n2)cc(OC)c1OC | 2.48 | 18.2 | 57.5 | 38.3 | 88 | 57.8 | 90.3 | 52.4 | 33.3 | 5.01 | 27.9 | 28.4 | 70.7 | 9.11 | 32.7 | 1.16 | 9.2 | 2.09 | 7 | -7.99 |
| CC(=O)NCc1cccc(C#Cc2cncnc2Nc2ccc(OCc3cccc(F)c3)c(Cl)c2)c1 | -0.23 | -0.22 | 4.83 | -0.55 | 0.27 | 0.26 | -1.41 | -0.58 | 2.95 | 1.2 | 0.4 | 0.55 | 6.04 | -1.79 | 2.22 | 1.06 | 1.33 | 3.3 | 0.73 | 4.54 |
| CS(=O)(=O)CCNCc1coc(-c2ccc3ncnc(Nc4ccc(OCc5ccccc5)cc4)c3c2)c1 | 1.09 | 3.94 | 14.9 | 3.16 | 2.3 | 3.27 | 9.61 | -1.74 | 0.61 | 2.35 | 2.91 | 4.14 | 26.2 | 1.16 | 2.06 | 3.09 | 6.31 | 3.49 | 3.25 | 2.12 |
